Screens from PubChem.
DT40 TDP1 no CPT = qHTS for Inhibitors of human tyrosyl-DNA phosphodiesterase 1 (TDP1): qHTS in cells in absence of CPT; DT40 Tdp1-/- hTDP1 cells, no CPT, ATP luminescence, 48 h; Potency, µM (highest dose often 46.2 µM), hits mostly inhibitors; actives 15% (n = 420,000); further: nearly all actives have a fitted effect of over 55% in size
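DT40 Tdp1-/-;hTDP1 cells, no CPT (DMSO vehicle only), 400 cells/well; compounds pin-transferred; ≥48 hr, 37 °C; CellTiter-Glo 30 min RT dark, luminescence read.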
IL1B secr inh = inhibitors of inflammasome signaling (IL-1 beta secretion) | THP-1 LPS/ATP IL-1B secretion, AlphaLISA, 16 h; hits give low values | activity change, % at 57.5 µM | actives 4.7% (n = 360,000) | AID 743279; in the data active means activity change below about -50%; inconclusive means mostly about -30% to -49%
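THP-1 cells pretreated 1 hr with compounds (up to 57.5 uM final), then stimulated with LPS (250 ng/mL final) plus ATP (1.25 mM final); secreted IL-1B measured by AlphaLISA after 16 hr, decreased signal indicating inhibition.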
DT40 TDP1 CPT = growth inhibition of DT40 Tdp1-/-;hTDP1 cells with camptothecin (screen for TDP1 inhibitors); AID 686979; actives 12% (n = 420,000); chicken DT40 Tdp1-/-;hTDP1 cells + 20 nM CPT, ATP luminescence, 48 h; Potency, µM (titrated, usually from 46.2 µM), usual class: inhibitors; further: nearly all actives have a fitted effect of over 55% in size
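Chicken DT40 Tdp1-/- cells complemented with human TDP1, 400 cells/well, exposed to compounds plus 20 nM camptothecin for at least 48 h at 37 C; viability read as ATP content by CellTiter-Glo luminescence.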
HT1080 IDH1KD tx = kills HT-1080 cells with IDH1 knockdown; Potency, µM (highest dose often 46.1 µM), hits mostly cytotoxic; HT-1080 IDH1 knockdown viability, ATP luminescence, 48 h; actives 2% (n = 360,000)
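Viability of IDH1-knockdown HT-1080 fibrosarcoma cells was assessed by CellTiter-Glo after 48 h at 37 °C with titrated compound; concentration-effect curves were classified by fit quality and response size.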
12-LOX inh = inhibitors of human 12S-lipoxygenase ALOX12; Potency, µM (top dose mostly 108 µM), most hits filed as inhibitors; AID 1671190; P18054; purified 12hLO, xylenol orange hydroperoxide absorbance; actives 1.1% (n = 580,000)
Target sequence (P18054 whole entry, looked up): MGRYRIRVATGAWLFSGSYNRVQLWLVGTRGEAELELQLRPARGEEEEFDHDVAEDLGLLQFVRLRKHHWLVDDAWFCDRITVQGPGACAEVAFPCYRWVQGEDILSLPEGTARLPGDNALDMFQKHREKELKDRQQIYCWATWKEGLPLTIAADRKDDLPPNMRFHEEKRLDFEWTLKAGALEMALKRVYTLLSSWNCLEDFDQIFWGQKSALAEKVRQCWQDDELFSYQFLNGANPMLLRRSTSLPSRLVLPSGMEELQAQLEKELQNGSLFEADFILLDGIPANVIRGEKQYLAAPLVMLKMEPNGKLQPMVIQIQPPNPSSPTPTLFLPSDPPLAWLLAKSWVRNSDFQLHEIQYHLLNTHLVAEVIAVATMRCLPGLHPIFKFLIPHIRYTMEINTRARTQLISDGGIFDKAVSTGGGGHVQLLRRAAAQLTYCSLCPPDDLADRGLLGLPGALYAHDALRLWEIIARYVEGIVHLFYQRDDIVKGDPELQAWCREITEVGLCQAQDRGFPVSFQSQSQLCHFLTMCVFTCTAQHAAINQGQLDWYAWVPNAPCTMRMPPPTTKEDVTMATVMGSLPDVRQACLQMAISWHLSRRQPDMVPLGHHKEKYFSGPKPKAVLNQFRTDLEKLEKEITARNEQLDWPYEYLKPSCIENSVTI
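Hydroperoxide product was detected by ferrous iron/xylenol orange as the 573 to 405 nm absorbance ratio. Arachidonic acid at 40 uM (final) was turned over for 30 min at room temperature by 150 nM human 12hLO, pH 7.0 Hepes buffer, after 15 min compound preincubation.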
HT1080-NT tox = kills 2HG-producing HT-1080-NT fibrosarcoma cells | Potency, µM (top dose mostly 46.1 µM), hits mostly cytotoxic | HT-1080-NT fibrosarcoma viability, CellTiter-Glo ATP luminescence, 48 h | AID 686970 | actives 1.6% (n = 360,000);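 further: NT is the 2HG producing partner of a matched IDH1 knockdown line; nearly all actives have a fitted effect of over 55% in size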
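Viability of the 2HG-overproducing fibrosarcoma line after 48 hours of compound exposure at 37 degrees C was determined by luminescence with CellTiter-Glo, and concentration-effect curves were then fitted and categorized.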
Of the large screens only hits and unclear results are named; the others gave an inactive call. The sample as a whole holds a higher share of hits than the screen did. Unless noted, the call rests on the fitted dose curve; in most records, active means well fitted curve in the direction sought with a large enough effect; inconclusive means small, poorly fitted or top-dose-only effect, or another doubt; inactive means no such curve, though single readings can be large; an effect the other way counts as inactive or inconclusive.

COC(=S)Nc1cccc(C(F)(F)F)c1	none (no result: IL1B secr inh)
Cc1ccc(Cc2c(-c3ccccc3)nc3c4ccccc4ccn23)cc1	DT40 TDP1 no CPT 21µM, DT40 TDP1 CPT 23µM, 12-LOX inh inconclusive
CC[N+](C)(C)c1ccc(/C=C/c2ccc3ccccc3n2)cc1	DT40 TDP1 no CPT inconclusive, DT40 TDP1 CPT 0.0282µM (no result: IL1B secr inh, HT1080 IDH1KD tx, 12-LOX inh, HT1080-NT tox)
Cc1ccc(Cl)cc1NC(=O)c1sc(-n2nc(C)c(Cc3ccc4c(c3)OCO4)c2C)nc1C	DT40 TDP1 no CPT 2.9µM, DT40 TDP1 CPT inconclusive (no result: IL1B secr inh, HT1080 IDH1KD tx, HT1080-NT tox)
Cc1cnc(C(=O)NC2C[C@H]3CC[C@@H](C2)N3C(=O)Cc2ccc(F)cc2)cn1 (some centres undefined)	none (no result: DT40 TDP1 no CPT, IL1B secr inh, DT40 TDP1 CPT, HT1080 IDH1KD tx, HT1080-NT tox)
O=S(=O)(NCC(c1cccs1)S(=O)(=O)c1ccccc1)c1ccc(F)cc1 (centres undefined)	DT40 TDP1 no CPT 2.31µM, DT40 TDP1 CPT 1.64µM (no result: IL1B secr inh, HT1080 IDH1KD tx, HT1080-NT tox)
CCCCc1nn(CC(=O)NCc2nc3c(s2)CCCC3)c(=O)n1CC	none (no result: DT40 TDP1 no CPT, IL1B secr inh, DT40 TDP1 CPT, HT1080 IDH1KD tx, HT1080-NT tox)
COc1ccc(Nc2c(-c3ccc(C)o3)nc3cc(C)ccn23)cc1	DT40 TDP1 no CPT 12µM, DT40 TDP1 CPT 15µM, 12-LOX inh inconclusive (no result: IL1B secr inh, HT1080 IDH1KD tx, HT1080-NT tox)
O=c1[nH]c(CN2CCCCCCC2)nc2ccsc12	none (no result: DT40 TDP1 no CPT, IL1B secr inh, DT40 TDP1 CPT, HT1080 IDH1KD tx, HT1080-NT tox)
CCC(=O)[C@@H](C)[C@@H](OC(C)=O)[C@H](C)C[C@@H](C)[C@H]1OC(=O)C[C@@]2(O)CC=C(C)C(O2)C(C)=CCCC[C@H](O[C@H]2C[C@@H](OC(N)=O)[C@H](OC(C)=O)[C@@H](C)O2)C=C[C@H](C)C[C@H]1C	DT40 TDP1 no CPT 2.9µM, DT40 TDP1 CPT inconclusive
COc1ccc(-c2cc(=O)c3cc(F)ccc3[nH]2)cc1	DT40 TDP1 no CPT inconclusive, DT40 TDP1 CPT inconclusive
COCCn1cc(CN(C)CCc2c(C)noc2C)ccc1=O	none (no result: DT40 TDP1 no CPT, IL1B secr inh, DT40 TDP1 CPT, HT1080 IDH1KD tx, HT1080-NT tox)
Clc1ccc(/C=C/c2ccc3ccccc3n2)c(Cl)c1	DT40 TDP1 no CPT inconclusive (no result: IL1B secr inh, HT1080 IDH1KD tx, 12-LOX inh, HT1080-NT tox)
COc1cccc(CNC(=O)Nc2ccc3c(c2)N(C)C(=O)c2ccccc2S3)c1	DT40 TDP1 no CPT inconclusive, DT40 TDP1 CPT 23.1µM (no result: IL1B secr inh, HT1080 IDH1KD tx, HT1080-NT tox)
O=C(c1coc(COc2ccc(F)cc2Cl)n1)N1CCCCO1	none (no result: DT40 TDP1 no CPT, IL1B secr inh, DT40 TDP1 CPT, HT1080 IDH1KD tx, HT1080-NT tox)
O=C(Cc1cccc2ccccc12)OCn1nnc2ccccc2c1=O	none
CCCc1ccc(Oc2cc(-n3ncc(C(C)=O)c3C)nc(C)n2)cc1	none (no result: DT40 TDP1 no CPT, IL1B secr inh, DT40 TDP1 CPT, HT1080 IDH1KD tx, HT1080-NT tox)
COc1cc2[nH]c3c(OC)ncnc3c2cc1OC	none
Cc1occc1C(=O)N/N=C/c1cccnc1	none
COc1cccc(NC(=S)N2CCCC2c2ccc(OC)c(OC)c2)c1 (centres undefined)	DT40 TDP1 no CPT 29.1µM
CCN1CCN(c2ncc3c(n2)CCN(Cc2sccc2C)C3)CC1	DT40 TDP1 no CPT 23.1µM, DT40 TDP1 CPT inconclusive, 12-LOX inh inconclusive (no result: IL1B secr inh, HT1080 IDH1KD tx, HT1080-NT tox)
COc1ccc(CN(C)C(=O)c2ccc3c(=O)n4c(nc3c2)CCC4)cc1	none
CCCCOc1ccc(N2C(N)=NC(N)=NC23CCCCC3)cc1	DT40 TDP1 no CPT 6.51µM, DT40 TDP1 CPT 9.2µM
COc1cc2nc(C3CCC3)n(NC(=O)c3ccco3)c(=O)c2cc1OC	IL1B secr inh -57
COc1cc2c(=O)n(Cc3ccccc3)c(=O)n(CC(=O)NCCc3ccccc3)c2cc1OC	DT40 TDP1 no CPT 15µM, DT40 TDP1 CPT 7.3µM
Cc1ccccc1NC(=O)C(C)N(C)Cc1ccc2ccccc2c1 (centres undefined)	none (no result: DT40 TDP1 no CPT, IL1B secr inh, DT40 TDP1 CPT, HT1080 IDH1KD tx, HT1080-NT tox)
CN1CC(=O)N(C2CCNC2)Cc2c(NCc3ccccn3)ncnc21 (centres undefined)	none (no result: DT40 TDP1 no CPT, IL1B secr inh, DT40 TDP1 CPT, HT1080 IDH1KD tx, HT1080-NT tox)
COc1ccc(-c2coc3cc(OC(C)=O)ccc3c2=S)cc1	DT40 TDP1 no CPT inconclusive, DT40 TDP1 CPT 26µM, HT1080 IDH1KD tx inconclusive, 12-LOX inh inconclusive, HT1080-NT tox inconclusive
